HPGD inh = qHTS Assay for Inhibitors of HPGD (15-Hydroxyprostaglandin Dehydrogenase) | Potency, µM, inactives show top-dose activity change, negative = inhibition, usual class: inhibitors | purified HPGD, NADH fluorescence kinetic, PGE2 substrate | 15-hydroxyprostaglandin dehydrogenase [NAD(+)] (Homo sapiens), P15428 | 150,000 tested, 4.3% active; active = well fitted inhibition curve with a large enough effect, not every such curve was filed as active; inconclusive = small, poorly fitted or top-dose-only effect, or another doubt; inactive = no such curve, though single readings can be large or run the other way; also: potency is read from the fitted curve at half-maximal effect
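NADH formation kinetics: reaction with 30 uM PGE2 and 1 mM NAD+ (final), 20 nM enzyme, Tris-HCl pH 8 with Tween 20, after 15 min compound preincubation at room temperature. Fluorescence change, last versus first of five reads.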
ALDH1A1 block = qHTS Assay for Inhibitors of Aldehyde Dehydrogenase 1 (ALDH1A1) | Aldehyde dehydrogenase 1A1 (Homo sapiens), P00352 | Purified ALDH1A1, NADH fluorescence, propionaldehyde substrate | Potency, µM (doses to about 75.3 µM), inactives show top-dose activity, negative = inhibition, hits mostly inhibitors | 220,000 tested, 7.3% active; active = well fitted inhibition curve with a large enough effect, not every such curve was filed as active; inconclusive = small, poorly fitted or top-dose-only effect, or another doubt; inactive = no such curve, though single readings can be large or run the other way;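 also: potency is read from the fitted curve at half-maximal effect; plate controls were no enzyme wells and a reference inhibitor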
GLA inh pH 4.5 = qHTS Assay for Inhibitors of Human alpha-Galactosidase at pH 4.5 | AID 1467, 2008 | activity change, negative = inhibition, % at 105 µM | purified enzyme, 4-MU-alpha-Gal fluorescence, pH 4.5 | 230,000 tested, under 10 active;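 also: 0% = full activity with enzyme and -100% = basal without enzyme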
PNC inhibitor = High Content Assay for Compounds that inhibit the Assembly of the Perinucleolar Compartment; PC3M PTB-GFP, PNC prevalence imaging, 16 h; active compounds read low; activity change (PNC), negative = inhibition, % at 10 µM; 140,000 tested, 3.1% active; AID 2417, 2010;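 active = readout at or below -70, meaning at least 70% loss of cells showing the perinucleolar compartment, a nuclear body marking cancer cells; inconclusive = readout between -30 and a set limit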;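 also: plate controls were DMSO wells for no effect and camptothecin positive control wells for full effect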
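Read-out is percentage of cells bearing a perinucleolar compartment, from automated 20x imaging of fixed, Hoechst-stained PC3M PTB-GFP cells. Cells were seeded 4 h, then exposed 16 h to compound (23 nl of library stock) in duplicate plates.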
12-hLO inh = qHTS Assay for Inhibitors of 12-hLO (12-human lipoxygenase). Potency, µM (top dose mostly 57.1 µM), for the others: at the highest dose activity change, negative = inhibition, most hits filed as inhibitors. 150,000 tested, 0.12% active. purified 12-hLO, xylenol orange hydroperoxide absorbance. AID 1452, 2008. Polyunsaturated fatty acid lipoxygenase ALOX12 (Homo sapiens), P18054; also: potency is read from the fitted curve at half-maximal effect; nearly all actives have a fitted effect of over 55% in size
Target sequence (P18054 whole entry, looked up): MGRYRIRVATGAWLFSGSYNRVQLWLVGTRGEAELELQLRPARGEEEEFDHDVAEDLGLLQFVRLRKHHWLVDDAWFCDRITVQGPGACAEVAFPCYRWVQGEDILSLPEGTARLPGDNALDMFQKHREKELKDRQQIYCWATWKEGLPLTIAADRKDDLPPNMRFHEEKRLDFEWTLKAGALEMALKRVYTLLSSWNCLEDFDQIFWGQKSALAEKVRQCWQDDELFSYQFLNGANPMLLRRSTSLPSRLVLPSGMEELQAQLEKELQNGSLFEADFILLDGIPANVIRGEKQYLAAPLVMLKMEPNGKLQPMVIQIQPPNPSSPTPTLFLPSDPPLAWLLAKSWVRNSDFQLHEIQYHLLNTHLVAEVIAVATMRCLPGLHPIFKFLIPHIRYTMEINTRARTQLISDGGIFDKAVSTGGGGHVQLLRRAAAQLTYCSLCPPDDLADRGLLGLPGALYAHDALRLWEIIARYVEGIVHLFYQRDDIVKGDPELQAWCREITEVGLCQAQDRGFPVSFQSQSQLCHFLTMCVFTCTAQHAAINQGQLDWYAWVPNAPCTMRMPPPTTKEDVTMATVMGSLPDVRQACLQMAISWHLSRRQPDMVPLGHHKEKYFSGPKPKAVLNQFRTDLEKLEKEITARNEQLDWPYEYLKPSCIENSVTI
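150 nM 12hLO, 25 mM Hepes pH 7.0 + 0.01% Triton X-100; cpd preinc 15 min RT; 40 uM arachidonic acid, 30 min RT; Fe-XO 30 min; A573/A405 ratio as read-out.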
GLA spleen mod = qHTS Assay for Inhibitors and Activators of Human alpha-Galactosidase From Spleen Homogenate | human spleen homogenate, 4MU-alpha-Gal fluorescence, 40 min | Potency, µM (series often up to 80 µM), for the others: top-dose activity change, negative = inhibition, usual class: inhibitors | 240,000 tested, 0.008% active | Alpha-galactosidase A (Homo sapiens), P06280 | AID 2107, 2009;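 also: potency is read from the fitted curve at half-maximal effect; 0% = enzyme with vehicle and -100% = no enzyme basal signal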
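Human spleen homogenate (1 ug) was the enzyme source, with 4-methylumbelliferyl-alpha-D-galactopyranoside (1 mM final) in pH 5.0 citrate buffer with 0.01% Tween-20. Compounds were titrated; after 40 min at 37C, NaOH/glycine stop, 4-MU fluorescence read; AC50 from Hill fits.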
* marks the source's active call; other numbers are inactive results; ! = not confirmed by another sample; [ ] = remark or other dose. Shown are actives, neighbours in structure and some others; about 10% of the full set was active somewhere. Unless noted, calls follow the shape of the dose curve; as a rule, active = well fitted curve in the direction sought with a large enough effect; inconclusive = small, poorly fitted or top-dose-only effect, or another doubt; inactive = no such curve, though single readings can be large; an effect the other way counts as inactive or inconclusive. Unless noted, % is scaled to controls: 0 for no effect and ±100 for the full control effect.

Results for O=C(c1ccc(Cl)cc1)N1CCC(O)(CSc2ccc(Cl)cc2)CC1 ?
HPGD inh: -11%; ALDH1A1 block: 16µM*; GLA inh pH 4.5: inconclusive; PNC inhibitor: -9; 12-hLO inh: -22%; GLA spleen mod: 11%

Results for CC(=O)NCCc1c[nH]c2ccc(O)cc12 ?
HPGD inh: 11µM*!; ALDH1A1 block: -5%; GLA inh pH 4.5: 0; 12-hLO inh: -2%; GLA spleen mod: 8%

Results for O=C(O)C1(O)CC(O)C(O)C(O)C1 (stereo not drawn) ?
HPGD inh: -5%; ALDH1A1 block: -6%; GLA inh pH 4.5: 3; 12-hLO inh: 6%; GLA spleen mod: 9%

Results for CC(C)C(=O)N(c1ccc(F)cc1)C1C=CS(=O)(=O)C1 (stereo not drawn) ?
ALDH1A1 block: 28µM*; GLA inh pH 4.5: -2; PNC inhibitor: -2; 12-hLO inh: -3%; GLA spleen mod: 2%

How did O=S(=O)(NCCSc1ccc(Cl)cc1)c1ccc2c(c1)OCCO2 do in these assays?
HPGD inh: -16%; ALDH1A1 block: 14µM*; GLA inh pH 4.5: -1; PNC inhibitor: -4; 12-hLO inh: -10%; GLA spleen mod: 4%

Results for c1ccc(NCc2ccccn2)cc1 ?
ALDH1A1 block: 1%; GLA inh pH 4.5: 7; GLA spleen mod: 0%

How did COC(=O)[C@@H](NC(=O)Nc1ccc(OC(F)(F)F)cc1)C(C)C do in these assays?
HPGD inh: 28µM*; ALDH1A1 block: inconclusive; GLA inh pH 4.5: 2; PNC inhibitor: 0; 12-hLO inh: 0%; GLA spleen mod: -2%

What do the screens show for `CN(C)c1ccc(/C=C/c2ccc3c4ccccc4ccc3[n+]2-c2ccccc2)cc1`?
ALDH1A1 block: 13µM*; GLA inh pH 4.5: -4; GLA spleen mod: 10%

Results for Cc1ccc2cc3cc(C(=O)N(CC(=O)NC4CCCC4)c4cccc(C)c4C)sc3nc2c1 ?
HPGD inh: inconclusive; ALDH1A1 block: 8%; GLA inh pH 4.5: 1; PNC inhibitor: -106*; 12-hLO inh: -1%; GLA spleen mod: -1%

What do the screens show for `CCOc1ccc(C(=O)NCCO)cc1`?
ALDH1A1 block: 14%; GLA inh pH 4.5: -3; GLA spleen mod: -1%

Results for COc1ccc(-c2[nH]c(-c3ccc(Cl)cc3)nc2SCC(=O)Nc2nccs2)cc1 ?
HPGD inh: -27%; ALDH1A1 block: 24%; GLA inh pH 4.5: 2; PNC inhibitor: 2; 12-hLO inh: 1%; GLA spleen mod: 7%

What do the screens show for `CC[C@H](C)[C@H](NC(=O)[C@H](C)NC(=O)[C@H](CC(=O)O)NC(=O)[C@H](CO)NC(=O)[C@@H](N)Cc1cnc[nH]1)C(=O)N[C@@H](Cc1ccccc1)C(=O)N[C@H](C(=O)N[C@@H](CCC(N)=O)C(=O)N[C@@H](CCC(N)=O)C(=O)N[C@@H](Cc1ccc(O)cc1)C(=O)N[C@@H](CO)C(=O)N[C@@H](CCCCN)C(=O)N[C@@H](CC(C)C)C(=O)N[C@@H](CC(C)C)C(=O)N[C@@H](C)C(=O)N[C@@H](CCCCN)C(=O)N[C@@H](CC(C)C)C(=O)N[C@@H](C)C(=O)N[C@@H](CC(C)C)C(=O)N[C@@H](CCC(N)=O)C(=O)N[C@@H](CCCCN)C(=O)N[C@@H](Cc1ccc(O)cc1)C(=O)N[C@@H](CC(C)C)C(=O)N[C@@H](C)C(=O)N[C@@H](CO)C(=O)N[C@H](C(=O)N[C@@H](CC(C)C)C(=O)NCC(=O)N[C@@H](CO)C(=O)N[C@@H](CCCNC(=N)N)C(=O)N[C@H](C(=O)N[C@@H](CO)C(=O)N1CCC[C@H]1C(=O)N1CCC[C@H]1C(=O)N1CCC[C@H]1C(N)=O)[C@@H](C)O)[C@@H](C)CC)[C@@H](C)O`?
GLA spleen mod: 2%

Results for COc1ccc(CCNC(=O)CCCOc2ccc(C)cc2)cc1OC ?
HPGD inh: -22%; ALDH1A1 block: 28µM*; GLA inh pH 4.5: -17; PNC inhibitor: 15; 12-hLO inh: 8%; GLA spleen mod: -16%

What do the screens show for `O=C(O)c1ccc(NC(=S)NC(NC(=O)c2ccco2)C(Cl)(Cl)Cl)cc1` (stereo not drawn)?
HPGD inh: -14%; ALDH1A1 block: 40µM*; GLA inh pH 4.5: -4; PNC inhibitor: inconclusive; 12-hLO inh: -12%; GLA spleen mod: 5%

What do the screens show for `CN1CCN(C(=O)c2ccc(-n3cccc3)cc2)CC1`?
HPGD inh: 14µM*; ALDH1A1 block: 4%; GLA inh pH 4.5: 7; PNC inhibitor: inconclusive; 12-hLO inh: 9%; GLA spleen mod: 0%
